Measured values from PubChem BioAssay (EPA / NIEHS).
Several values for one entry are separate records, joined by “and”; a condition that tells them apart may be missing. Equal entries are not always repeated. Results filed as inconclusive are left out. A structure can be active in one record and inactive in another. Activity calls are given as the source filed them. The calls were made as follows, unless noted: active = hit-call score of the fitted dose curve at least 0.9, where 1 is the maximum; inconclusive = response in the unintended direction; inactive = score below 0.9.

Key:
[1] = ATG_PPRE_CIS: Attagene CIS-FACTORIAL HepG2 Assay for human Peroxisome Proliferator-activated Response Element (PPRE) (AID 2282958; active = hit-call score of the fitted dose curve at least 0.9, where 1 is the maximum; inactive = score below 0.9); conditions: HepG2 PPRE cis-element reporter, Attagene transcription factor profiling; actives raise or lower the signal
Summary of the method: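 HepG2 cells transiently transfected with multiplexed cis-element reporter units measure endogenous transcription factor activity. After 24 h compound exposure, reporter mRNA is quantified by RT-PCR, 6-FAM labeling, HpaI digestion and capillary electrophoresis; bidirectional fits are made against DMSO baseline.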

[2] = ATG_VDRE_CIS: Attagene CIS-FACTORIAL HepG2 Assay for human Vitamin D Receptor Element (VDRE) (AID 2282968; active = hit-call score of the fitted dose curve at least 0.9, where 1 is the maximum; inactive = score below 0.9); conditions: HepG2 VDRE cis-reporter transcription, actives raise or lower the signal
Summary of the method: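 Cell-based multiplexed reporter format in human liver HepG2 cells, 24 h post-dose. Fluorescence from capillary electrophoresis of reporter cDNA gives the signal, with DMSO as negative control and baseline.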

[3] = target: Glucocorticoid receptor (Homo sapiens) (UniProt P04150); test: ATG_GR_TRANS: Attagene TRANS-FACTORIAL HepG2 Assay for human Glucocorticoid Receptor (GR) (AID 2282978); conditions: HepG2 Attagene TRANS GR reporter, mRNA transcription;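 also: activators score as hits since higher reporter transcript over DMSO is fitted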
Summary of the method: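 HepG2 cells transiently transfected with multiplexed reporter units in which chimeric NR-GAL4 proteins drive GAL4-UAS reporters; 24 h compound exposure. Reporter mRNA measured by RT-PCR, 6-FAM labelling, HpaI digestion and capillary electrophoresis; gain-of-signal fitted versus DMSO.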

[4] = target: Oxysterols receptor LXR-alpha (Homo sapiens) (UniProt Q13133); test: ATG_LXRa_TRANS: Attagene TRANS-FACTORIAL HepG2 Assay for human Liver X Receptor alpha (LXRa) (AID 2282980); conditions: HepG2 Attagene TRANS reporter, LXRa transactivation
Summary of the method: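 HepG2 cells were transiently transfected with multiplexed reporter units driven by chimeric LXRa–GAL4 fusion proteins, then dosed for 24 h. Reporter mRNA was quantified by RT-PCR, fluorescent labelling and capillary electrophoresis; gain of signal fitted against DMSO baseline.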

[5] = target: Oxysterols receptor LXR-beta (Homo sapiens) (UniProt P55055); test: ATG_LXRb_TRANS: Attagene TRANS-FACTORIAL HepG2 Assay for human Liver X Receptor beta (LXRb) (AID 2282981); conditions: HepG2 Attagene TRANS GAL4-LXRb reporter, mRNA
Summary of the method: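 Gain-of-signal mRNA reporter endpoint, DMSO as negative control. Transiently transfected HepG2 cells carrying the NR-Gal4 chimera and GAL4-UAS reporter units were treated 24 h; transcripts quantified by RT-PCR and capillary electrophoresis fluorescence.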

[6] = target: Nuclear receptor subfamily 4 group A member 2 (Homo sapiens) (UniProt P43354); test: ATG_NURR1_TRANS: Attagene TRANS-FACTORIAL HepG2 Assay for human Nuclear Receptor Related Protein 1 (NURR1) (AID 2282985); conditions: HepG2 Attagene TRANS reporter, mRNA readout
Summary of the method: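 HepG2 / transient MRTU transfection / 24 h compound exposure / RT-PCR + CE fluorescence of reporter mRNA / gain-of-signal vs DMSO.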

[7] = target: Peroxisome proliferator-activated receptor gamma (Homo sapiens) (UniProt P37231); test: ATG_PPARg_TRANS: Attagene TRANS-FACTORIAL HepG2 Assay for human Peroxisome Proliferator-activated Receptor-gamma (PPARg) (AID 2283007)
Summary of the method: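 HepG2 cells transiently transfected with multiplexed GAL4-UAS reporter units and exogenous chimeric NR-Gal4 proteins; reporter mRNA quantified after 24 h compound exposure by RT-PCR, fluorescent labelling, HpaI digestion and capillary electrophoresis; gain-of-signal fitted versus DMSO baseline.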

[8] = target: human RAR-related Orphan Receptor beta (RORb), RORB (gene 6096) (UniProt Q92753); test: ATG_RORb_TRANS: Attagene TRANS-FACTORIAL HepG2 Assay for human RAR-related Orphan Receptor beta (RORb) (AID 2283010)
Summary of the method: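 HepG2 cells were transiently transfected with multiplexed GAL4-UAS reporter units expressing chimeric nuclear receptor–GAL4 proteins, then dosed for 24 h. Reporter mRNA was quantified by RT-PCR with fluorescent labelling and capillary electrophoresis; gain of signal was fitted relative to DMSO.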

[9] = ATG_XTT_Cytotoxicity: Cytotoxicity Assessment in the Attagene TRANS-FACTORIAL HepG2 Assay (AID 2283584)
Summary of the method: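 HepG2 human liver cells, transiently transfected with multiple GAL4-UAS reporter units, were dosed and read at 24 h by XTT as cell number. Loss of signal was fitted relative to DMSO negative control baseline.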

[10] = read-out: Interleukin-8 (IL8), CXCL8 (gene 3576); test: BSK_3C_IL8: BioMAP Diversity Plus: 3C Assay for Interleukin-8 (IL8) Biomarker Activity (AID 2283020; active = hit-call score of the fitted dose curve at least 0.9, where 1 is the maximum; inactive = score below 0.9); conditions: primary human endothelial cells (HUVEC); actives raise or lower the signal
Summary of the method: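 Primary human umbilical vein endothelial cells (3C system) were exposed to test chemical for 24 h, then IL-8 was quantified by ELISA. Responses were fitted bidirectionally against DMSO vehicle as baseline.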

[11] = read-out: Thrombomodulin, THBD (gene 7056); test: BSK_3C_Thrombomodulin: BioMAP Diversity Plus: 3C Assay for Thrombomodulin Biomarker Activity (AID 2283029; active = hit-call score of the fitted dose curve at least 0.9, where 1 is the maximum; inactive = score below 0.9); conditions: primary human endothelial cells (HUVEC); actives raise or lower the signal
Summary of the method: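 Primary human umbilical vein endothelial cells (3C system) were exposed to chemical for 24 h, then thrombomodulin levels were measured by ELISA. Activity was fitted bidirectionally against the DMSO negative control as baseline.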

[12] = read-out: Vascular cell adhesion molecule 1 (VCAM1), VCAM1 (gene 7412); test: BSK_CASM3C_VCAM1: BioMAP Diversity Plus: CASM3C Assay for Vascular cell adhesion molecule 1 (VCAM1) Biomarker Activity (AID 2283055; active = hit-call score of the fitted dose curve at least 0.9, where 1 is the maximum; inactive = score below 0.9;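 also: VCAM-1 protein level quantified by ELISA on the cells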); conditions: primary human coronary artery smooth muscle cells; actives raise or lower the signal
CD40, CD40 (gene 958) = test: BSK_SAg_CD40: BioMAP Diversity Plus: SAg Assay for CD40 Biomarker Activity (AID 2283088; active = hit-call score of the fitted dose curve at least 0.9, where 1 is the maximum; inactive = score below 0.9); conditions: primary human HUVEC with PBMC; actives raise or lower the signal
Summary of the method: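 Human umbilical vein endothelial cells co-cultured with PBMC; CD40 levels measured by ELISA with fluorescence read-out 24 h after chemical dosing. Gain or loss of signal fitted bidirectionally against DMSO baseline.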

[13] = target: human Peroxisome Proliferator-activated Receptor delta (PPARd), PPARD (gene 5467) (UniProt Q03181); test: ATG_PPARd_TRANS: Attagene TRANS-FACTORIAL HepG2 Assay for human Peroxisome Proliferator-activated Receptor delta (PPARd) (AID 2283002)
Summary of the method: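 Read-out: reporter mRNA induction, quantified by fluorescent RT-PCR products resolved by capillary electrophoresis. Human HepG2 liver cells carried transiently transfected Gal4-UAS reporter constructs with chimeric NR-Gal4 fusions. Cells were dosed for 24 h; DMSO served as baseline.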

[14] = target: Retinoic acid receptor RXR-alpha (Homo sapiens) (UniProt P19793); test: ATG_RXRa_TRANS: Attagene TRANS-FACTORIAL HepG2 Assay for human Retinoid X Receptor alpha (RXRa) (AID 2283012)
Summary of the method: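 HepG2 cells transiently transfected with multiplexed GAL4-UAS reporter units and chimeric NR-GAL4 fusions, dosed 24 h. Reporter mRNA measured by RT-PCR, FAM labelling, HpaI digestion and capillary electrophoresis; gain-of-signal fitted relative to DMSO baseline.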

[15] = CCTE_Harrill_HTTr_Viability_MCF7: CCTE's 6-hour Cell Viability Assessment for the High-Throughput Transcriptomics (HTTr) Platform, in MCF-7 cells cultured in DMEM + 10% fetal bovine serum, Harrill Lab (AID 2284010; active = hit-call score of the fitted dose curve at least 0.9, where 1 is the maximum; inactive = score below 0.9)
Summary of the method: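 Membrane integrity was scored by high-content imaging of propidium iodide dye exclusion after a 6 h exposure across an eight-point dilution series. Data were fitted bidirectionally relative to DMSO as negative control and baseline.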

[16] = target: CCAAT/enhancer-binding protein beta (Homo sapiens) (UniProt P17676); test: ATG_C_EBP_CIS: Attagene CIS-FACTORIAL HepG2 Assay for human CCAAT/Enhancer Binding Protein (C/EBP) beta (AID 2282927; active = hit-call score of the fitted dose curve at least 0.9, where 1 is the maximum; inactive = score below 0.9); conditions: HepG2 Attagene cis-factorial transcription factor reporter; actives raise or lower the signal
Summary of the method: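 Transiently transfected HepG2 (MRTU library, endogenous TF-driven promoters); 24 h dosing; total RNA → oligo(dT) RT → PCR → 6-FAM primer extension → HpaI digest → CE; fit bidirectionally vs DMSO.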

[17] = target: Nuclear receptor subfamily 1 group I member 2 (Homo sapiens) (UniProt O75469); test: ATG_PXR_TRANS: Attagene TRANS-FACTORIAL HepG2 Assay for human Pregnane X Receptor (PXR) (AID 2283008)
Summary of the method: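 Fluorescence intensity of FAM-labelled, HpaI-digested reporter amplicons, separated by capillary electrophoresis, quantifies induction. HepG2 cells with PXR-Gal4 trans-reporter system were exposed 24 h; DMSO defines baseline.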

[18] = ACEA_ER_AUC_viability: ACEA Biosciences xCELLigence Real-Time Cell Analysis on Estrogen Receptor Agonism for Viability (AID 2283782);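 also: continuous compound exposure with impedance area under curve over 80 h; hit means loss of impedance signal meaning reduced cell growth or viability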
Summary of the method: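 T47D cells preconditioned in phenol red-free RPMI with charcoal-stripped FBS, then dosed with 8-point 1:4 series from 100 uM (up to 0.5% DMSO). Impedance monitored up to ~80 h; area-under-curve loss versus DMSO taken as viability.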

[19] = target: Bile acid receptor (Homo sapiens) (UniProt Q96RI1); test: ATG_IR1_CIS: Attagene CIS-FACTORIAL HepG2 Assay for human Nuclear Receptor Subfamily 1 Group H Member 4 (NR1H4), IR1 submotif (AID 2282946; active = hit-call score of the fitted dose curve at least 0.9, where 1 is the maximum; inactive = score below 0.9); conditions: IR1 reporter transcription, actives raise or lower the signal
Summary of the method: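 HepG2 cells transiently transfected with multiple cis-promoter-driven reporter units to measure endogenous transcription factor activity; 24 h exposure. Reporter mRNA read by RT-PCR, FAM labelling, HpaI digestion and capillary electrophoresis. Bidirectional fit versus DMSO.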

Measured: AC50

human Peroxisome Proliferator-activated Receptor delta (PPARd), PPARD (gene 5467), sequence (Q03181 whole entry, looked up, the tested form may be a part): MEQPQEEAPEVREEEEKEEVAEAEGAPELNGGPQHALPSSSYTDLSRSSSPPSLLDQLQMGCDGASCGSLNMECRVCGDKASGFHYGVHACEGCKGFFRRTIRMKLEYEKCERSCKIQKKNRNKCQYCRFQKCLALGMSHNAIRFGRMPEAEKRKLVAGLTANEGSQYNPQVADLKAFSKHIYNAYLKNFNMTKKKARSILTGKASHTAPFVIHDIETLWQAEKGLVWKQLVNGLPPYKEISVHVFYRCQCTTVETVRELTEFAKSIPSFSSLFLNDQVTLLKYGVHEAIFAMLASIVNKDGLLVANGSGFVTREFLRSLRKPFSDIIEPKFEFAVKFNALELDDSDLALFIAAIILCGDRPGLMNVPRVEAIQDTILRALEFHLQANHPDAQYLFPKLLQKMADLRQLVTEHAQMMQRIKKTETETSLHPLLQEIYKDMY
human RAR-related Orphan Receptor beta (RORb), RORB (gene 6096), sequence (Q92753 whole entry, looked up, the tested form may be a part): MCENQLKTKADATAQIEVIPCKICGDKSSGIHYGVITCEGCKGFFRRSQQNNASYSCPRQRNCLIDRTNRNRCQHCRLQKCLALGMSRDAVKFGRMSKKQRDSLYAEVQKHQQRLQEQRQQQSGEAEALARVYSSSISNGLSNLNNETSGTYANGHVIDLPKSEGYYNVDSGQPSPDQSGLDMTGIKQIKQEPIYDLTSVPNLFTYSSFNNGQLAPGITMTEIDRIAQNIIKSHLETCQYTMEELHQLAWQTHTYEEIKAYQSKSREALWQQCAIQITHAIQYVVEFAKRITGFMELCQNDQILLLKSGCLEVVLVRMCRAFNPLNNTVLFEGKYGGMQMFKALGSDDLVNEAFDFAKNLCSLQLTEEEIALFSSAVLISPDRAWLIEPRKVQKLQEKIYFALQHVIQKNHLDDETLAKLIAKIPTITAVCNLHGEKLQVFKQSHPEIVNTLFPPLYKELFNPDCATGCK
Glucocorticoid receptor (Homo sapiens), sequence (P04150 whole entry, looked up, the tested form may be a part): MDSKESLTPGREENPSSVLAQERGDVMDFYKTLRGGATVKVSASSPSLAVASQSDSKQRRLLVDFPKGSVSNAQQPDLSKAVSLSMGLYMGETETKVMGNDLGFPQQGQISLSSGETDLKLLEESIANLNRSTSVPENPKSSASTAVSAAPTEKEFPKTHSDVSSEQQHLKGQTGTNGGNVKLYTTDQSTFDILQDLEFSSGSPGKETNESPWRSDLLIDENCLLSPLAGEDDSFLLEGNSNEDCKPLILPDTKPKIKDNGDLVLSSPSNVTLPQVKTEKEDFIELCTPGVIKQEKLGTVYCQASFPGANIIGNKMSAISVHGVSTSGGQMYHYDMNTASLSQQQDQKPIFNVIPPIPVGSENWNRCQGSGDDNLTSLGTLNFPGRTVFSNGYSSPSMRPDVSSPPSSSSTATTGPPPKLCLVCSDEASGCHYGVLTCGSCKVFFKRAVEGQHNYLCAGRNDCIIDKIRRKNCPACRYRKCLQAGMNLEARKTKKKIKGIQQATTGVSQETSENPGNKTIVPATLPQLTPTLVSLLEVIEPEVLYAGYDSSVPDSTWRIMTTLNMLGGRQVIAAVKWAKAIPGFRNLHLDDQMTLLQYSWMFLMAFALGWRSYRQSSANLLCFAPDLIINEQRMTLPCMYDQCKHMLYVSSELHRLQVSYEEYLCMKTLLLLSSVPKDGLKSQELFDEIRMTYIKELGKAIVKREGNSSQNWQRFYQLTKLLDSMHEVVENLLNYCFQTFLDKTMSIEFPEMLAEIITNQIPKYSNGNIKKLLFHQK
Peroxisome proliferator-activated receptor gamma (Homo sapiens), sequence (P37231 whole entry, looked up, the tested form may be a part): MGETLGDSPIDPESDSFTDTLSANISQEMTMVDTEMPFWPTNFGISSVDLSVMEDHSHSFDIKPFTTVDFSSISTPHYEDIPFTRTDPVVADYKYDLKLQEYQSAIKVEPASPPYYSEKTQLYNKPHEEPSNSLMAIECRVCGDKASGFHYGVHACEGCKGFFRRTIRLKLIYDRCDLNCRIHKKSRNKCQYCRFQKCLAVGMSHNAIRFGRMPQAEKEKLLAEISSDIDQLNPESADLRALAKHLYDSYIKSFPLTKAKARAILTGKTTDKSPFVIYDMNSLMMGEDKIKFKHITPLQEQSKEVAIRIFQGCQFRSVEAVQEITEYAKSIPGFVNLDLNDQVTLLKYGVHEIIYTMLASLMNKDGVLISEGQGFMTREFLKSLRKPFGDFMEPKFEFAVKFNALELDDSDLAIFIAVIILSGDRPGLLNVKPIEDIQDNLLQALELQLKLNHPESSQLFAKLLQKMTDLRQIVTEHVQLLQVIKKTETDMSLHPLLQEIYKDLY
Nuclear receptor subfamily 4 group A member 2 (Homo sapiens), sequence (P43354 whole entry, looked up): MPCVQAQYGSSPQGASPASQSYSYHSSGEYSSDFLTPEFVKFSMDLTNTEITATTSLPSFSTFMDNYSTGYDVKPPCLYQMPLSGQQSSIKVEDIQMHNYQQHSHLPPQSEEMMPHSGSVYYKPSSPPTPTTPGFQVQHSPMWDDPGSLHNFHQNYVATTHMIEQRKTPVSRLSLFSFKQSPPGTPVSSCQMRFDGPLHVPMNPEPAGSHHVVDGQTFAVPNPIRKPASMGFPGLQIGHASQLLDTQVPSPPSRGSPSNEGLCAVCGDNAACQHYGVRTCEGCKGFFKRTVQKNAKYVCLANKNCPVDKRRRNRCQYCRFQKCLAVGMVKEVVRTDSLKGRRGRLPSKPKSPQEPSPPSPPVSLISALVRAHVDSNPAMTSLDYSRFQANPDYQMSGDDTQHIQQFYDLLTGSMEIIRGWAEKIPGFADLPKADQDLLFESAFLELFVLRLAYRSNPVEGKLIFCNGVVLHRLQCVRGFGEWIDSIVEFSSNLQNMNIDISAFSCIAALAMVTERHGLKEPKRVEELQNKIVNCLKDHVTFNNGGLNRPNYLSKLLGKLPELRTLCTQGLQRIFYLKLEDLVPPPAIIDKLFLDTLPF
Oxysterols receptor LXR-alpha (Homo sapiens), sequence (Q13133 whole entry, looked up, the tested form may be a part): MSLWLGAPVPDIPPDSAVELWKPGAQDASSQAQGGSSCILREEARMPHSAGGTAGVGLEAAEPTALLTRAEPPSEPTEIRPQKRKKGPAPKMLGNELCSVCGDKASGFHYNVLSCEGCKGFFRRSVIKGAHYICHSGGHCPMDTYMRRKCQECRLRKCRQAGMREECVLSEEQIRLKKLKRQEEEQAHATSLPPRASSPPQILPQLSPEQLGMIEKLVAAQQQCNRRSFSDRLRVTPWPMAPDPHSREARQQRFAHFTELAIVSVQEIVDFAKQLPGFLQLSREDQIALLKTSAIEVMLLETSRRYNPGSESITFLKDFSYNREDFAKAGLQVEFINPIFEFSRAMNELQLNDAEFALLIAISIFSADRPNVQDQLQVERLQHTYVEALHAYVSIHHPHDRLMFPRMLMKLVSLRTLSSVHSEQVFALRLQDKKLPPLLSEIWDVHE
Oxysterols receptor LXR-beta (Homo sapiens), sequence (P55055 whole entry, looked up, the tested form may be a part): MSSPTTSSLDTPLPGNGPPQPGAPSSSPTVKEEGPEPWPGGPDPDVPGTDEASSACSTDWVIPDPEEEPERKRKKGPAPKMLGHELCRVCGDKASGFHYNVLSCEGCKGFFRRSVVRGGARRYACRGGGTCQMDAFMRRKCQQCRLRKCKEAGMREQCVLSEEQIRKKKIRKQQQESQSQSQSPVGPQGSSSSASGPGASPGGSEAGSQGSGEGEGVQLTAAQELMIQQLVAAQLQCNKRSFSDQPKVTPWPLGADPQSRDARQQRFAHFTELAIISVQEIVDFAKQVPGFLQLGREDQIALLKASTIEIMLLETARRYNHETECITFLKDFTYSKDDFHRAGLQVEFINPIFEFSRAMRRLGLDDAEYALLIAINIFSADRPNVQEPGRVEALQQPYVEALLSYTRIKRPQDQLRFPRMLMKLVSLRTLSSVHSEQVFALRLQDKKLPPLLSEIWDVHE
Retinoic acid receptor RXR-alpha (Homo sapiens), sequence (P19793 whole entry, looked up, the tested form may be a part): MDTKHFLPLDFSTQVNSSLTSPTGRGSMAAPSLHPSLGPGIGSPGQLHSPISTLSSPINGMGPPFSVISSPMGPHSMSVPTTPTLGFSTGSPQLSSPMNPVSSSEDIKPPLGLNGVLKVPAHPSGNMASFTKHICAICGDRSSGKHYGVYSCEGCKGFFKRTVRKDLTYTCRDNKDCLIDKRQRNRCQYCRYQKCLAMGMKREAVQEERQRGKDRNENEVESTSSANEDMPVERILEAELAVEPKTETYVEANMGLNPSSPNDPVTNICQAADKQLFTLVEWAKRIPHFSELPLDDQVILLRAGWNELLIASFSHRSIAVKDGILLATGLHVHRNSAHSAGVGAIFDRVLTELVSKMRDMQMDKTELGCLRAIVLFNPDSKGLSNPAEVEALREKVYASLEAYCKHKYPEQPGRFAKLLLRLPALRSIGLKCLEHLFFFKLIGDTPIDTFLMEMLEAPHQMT
Nuclear receptor subfamily 1 group I member 2 (Homo sapiens), sequence (O75469 whole entry, looked up, the tested form may be a part): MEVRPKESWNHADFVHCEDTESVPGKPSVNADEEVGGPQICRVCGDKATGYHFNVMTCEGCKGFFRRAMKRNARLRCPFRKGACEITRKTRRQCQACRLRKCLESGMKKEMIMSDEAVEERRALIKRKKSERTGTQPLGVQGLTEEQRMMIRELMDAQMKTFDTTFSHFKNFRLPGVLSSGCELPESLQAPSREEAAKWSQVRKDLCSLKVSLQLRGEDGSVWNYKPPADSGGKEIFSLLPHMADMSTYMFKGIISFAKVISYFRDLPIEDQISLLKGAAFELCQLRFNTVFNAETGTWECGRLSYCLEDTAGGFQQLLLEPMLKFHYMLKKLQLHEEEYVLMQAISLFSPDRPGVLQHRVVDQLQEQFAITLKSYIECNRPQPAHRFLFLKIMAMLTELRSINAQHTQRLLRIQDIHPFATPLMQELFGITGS
CCAAT/enhancer-binding protein beta (Homo sapiens), sequence (P17676 whole entry, looked up): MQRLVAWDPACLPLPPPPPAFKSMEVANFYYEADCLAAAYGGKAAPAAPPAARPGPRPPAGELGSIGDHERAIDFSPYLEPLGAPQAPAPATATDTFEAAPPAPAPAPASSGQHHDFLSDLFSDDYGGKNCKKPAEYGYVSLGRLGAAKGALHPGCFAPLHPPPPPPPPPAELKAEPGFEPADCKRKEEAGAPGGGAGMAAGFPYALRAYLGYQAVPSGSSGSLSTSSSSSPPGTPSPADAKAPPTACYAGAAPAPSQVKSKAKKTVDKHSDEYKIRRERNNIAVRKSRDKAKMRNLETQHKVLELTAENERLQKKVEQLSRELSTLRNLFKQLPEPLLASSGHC

C=C(C)C(=O)OCCCCCC
inactive: [1] | [2] | [3] | [4] | [5] | [6] | [7] | [8] | [9]

O=[N+]([O-])c1cc(S(=O)(=O)Nc2ccccc2)ccc1Nc1ccccc1
inactive: [10] | [11] | [12]
active: [10] 30.7 µM | [11] 20 µM | [12] 20 µM | CD40, CD40 (gene 958) 26 µM and 25 µM

O=C(O)/C=C\C(=O)O
inactive: [2] | [3] | [5] | [6] | [13] | [8] | [14] | [9] | [15]

O=C(C1CCCCC1)N1CC(=O)N2CCc3ccccc3C2C1 (configuration not stated)
inactive: [16] | [1] | [3] | [6] | [7] | [14] | [15]

CCOC(=O)c1ccccc1
inactive: [1] | [4] | [5] | [6] | [13] | [7] | [17] | [8] | [14]
active: [3] 27.9 µM | [18] 50 µM

COc1ccc(C(=O)c2ccccc2O)c(O)c1
inactive: [10] | [11] | CD40, CD40 (gene 958) | [15]
active: [10] 7.28 µM | [12] 13.4 µM and 3.97 µM | CD40, CD40 (gene 958) 29.9 µM

CC(=O)OC(C)(C)Cc1ccccc1
inactive: [16] | [19] | [4] | [5] | [6] | [13] | [17] | [8] | [14] | [9] | [18]

Nc1nc(N)c2nc(-c3ccccc3)c(N)nc2n1
inactive: [15]
